# In the library only some 1.4% were active in any assay of this set; here they are far more common.
# Chronic BCR inh: inhibitors of chronic active B-cell receptor signaling. ABC-DLBCL IkBa-CBG/CBR reporter, luminescence ratio, 4 h. Potency, µM (titrated, usually from 46.1 µM), without a hit: at the highest dose activity change, negative = inhibition, most hits filed as inhibitors. actives 0.05% (n = 340,000). AID 493014; active = well fitted inhibition curve with a large enough effect in the signal ratio, with a control signal flat, not every such curve was filed as active; inconclusive = small, poorly fitted or top-dose-only effect, or effect the other way, or a change in a side signal; the % refers to the signal ratio;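 also: potency is read from the fitted curve at half-maximal effect; plate controls were basal doxycycline-induced cells for no effect and cells given 10 µM MG132 for full effect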
#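 Compounds up to 46 uM were incubated four hours with TMD8 cells whose green CBG68 luciferase is fused to IkappaBalpha; red CBR luminescence normalised the signal, and concentration-effect curves were fitted to fusion, red and ratio data.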
# IL2 activator: activators of IL-2; activation, % (series mostly up to about 46 µM); actives 0.065% (n = 360,000); AID 652025; IL-2 activation reporter assay, cell-based qHTS; stimulated with anti-CD3/CD4/CD28 beads; in transgenic mouse T cells; in the data active = activation above about 50%; inconclusive = mostly about 30% to 49%; also: 0% is about no effect
#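 Using fluorescent plate cytometry, EGFP and DsRed are detected in transgenic mouse T cells stimulated 18 h at 37 degrees C with antibody-coated beads after 60 min compound pretreatment.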
# BRCA1 expr up: increases BRCA1 expression | MCF7-BRCA1-FFLuc reporter, luminescence, 48 h; response scale: scaled: vehicle 0%, 10 µM genistein 100% | Potency, µM (titrated, usually from 46.1 µM), inactives show at the highest dose activation, hits mostly activators | actives 1.1% (n = 380,000) | AID 624202; also: potency is read from the fitted curve at half-maximal effect; nearly all actives have a fitted effect of over 80% in size
#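 Quantitative HTS in MCF7 cells stably reporting BRCA1 expression via firefly luciferase. Compound treatment lasts 48 h at 37 °C in phenol-red free MEM. Activation is expressed relative to genistein at 10 microM and DMSO.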
# a7 integrin act: activators of alpha7 integrin expression for muscular dystrophy | alpha7betagal myoblasts, beta-gal FDG fluorescence, 48 h | Potency, µM (top dose mostly 38.3 µM), without a hit: top-dose activation, most hits filed as activators | AID 624291 | actives 0.064% (n = 350,000);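 also: potency is read from the fitted curve at half-maximal effect; 100% = response of the positive control SU9516; nearly all actives have a fitted effect of over 60% in size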
#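 Alpha7betagal+/- myoblasts (passage 13) were plated 16-24 hr, then exposed to compounds (1:260 dilution of DMSO stock) for 48 hours at 37C. After MPER lysis, β-galactosidase reporter activity was read as FDG fluorescence (ex 480/em 540) after 30 minutes.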
# Nrf2 activator: activates Nrf2 signaling. AREc32 ARE-luciferase reporter (MCF7-derived line), luminescence, 24 h. Potency, µM (series often up to 46.1 µM), inactives show at the top dose activation, actives largely listed as activators. actives 0.31% (n = 410,000); also: potency is read from the fitted curve at half-maximal effect; % of control where 0% means no effect; nearly all actives have a fitted effect of over 65% in size
#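 AREc32 cells carrying an ARE-driven firefly luciferase reporter were seeded at 1000 cells/well in OPTI-MEM with 5% FBS, then exposed to compound for 24 hr at 37 deg C. Luminescence was read with Steady-Glo after 30 min at RT.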
# N370S GC mod: inhibitors or activators of N370S glucocerebrosidase for Gaucher disease | actives 0.092% (n = 330,000) | Potency, µM (highest dose often 59.4 µM), for the others: at the highest dose activity change, negative = inhibition, most hits filed as inhibitors | AID 2101 | N370S GC spleen homogenate, 4MU-glucoside fluorescence;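 also: potency is read from the fitted curve at half-maximal effect; 0% = full enzyme activity and -100% = no enzyme basal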
# Numbers without * were called inactive; ? = inconclusive; . = no result given; [ ] = dose if it differs, or a comment. Unless noted, calls follow the shape of the dose curve; as a rule, active = well fitted curve in the direction sought with a large enough effect; inconclusive = small, poorly fitted or top-dose-only effect, or another doubt; inactive = no such curve, though single readings can be large; an effect the other way counts as inactive or inconclusive.
SMILES,Chronic BCR inh,IL2 activator,BRCA1 expr up,a7 integrin act,Nrf2 activator,N370S GC mod
O=c1c2ccccc2nc2c3ccccc3cnn12,10%,2,7.9µM*,-28%,9%,17%
O=C(/C=C/c1ccccc1)Nc1ccc(Br)cn1,?,0,1.4µM*,-37%,3%,1%
O=C1C=CC(=NN=C(c2ccccc2)c2ccccc2)C=C1,.,1,13%,.,7%,.
CN(C)/C=C/C(=O)c1cnc(-c2ccccc2Cl)s1,5%,0,6.3µM*,18%,24%,-1%
N#CCCn1nnc2ccccc21,-3%,-1,0%,-12%,0%,1%
COc1cc(NC(=O)CCn2cnc3ccccc3c2=O)cc(OC)c1,.,.,55%,.,3%,.
Cc1ccc(C(O)c2ncc(-c3cccc4ccccc34)[nH]2)c(C)c1 (centres undefined),.,1,1%,.,0%,.
O=C(NCC1CCCO1)c1ccccc1 (centres undefined),.,1,1%,16%,-1%,3%
CC(C)Nc1oc(-c2cccc3ccccc23)nc1C#N,?,0,14µM*,20%,5%,?
COc1ccc(-c2cn3cccc(C)c3n2)cc1Br,?,0,3.5µM*,26%,8%,4%
CCS(=O)(=O)c1ccc(O)c(NC(=O)/C=C/c2ccccc2)c1,?,0,13µM*,13%,5%,-2%
CC(C)C(=O)Nc1nc2ccc(S(C)(=O)=O)cc2s1,1%,-2,11µM*,7%,4%,2%
CC(/C=C/c1ccco1)=N/NC(=O)CNc1ccccc1C,-15%,-3,-10%,-9%,22%,-8%
OCC[C@@H]1C[C@H](O)[C@@H](O)[C@@]2(OCCCc3cc(Cl)ccc32)O1,.,-1,3%,.,0%,.
O=C(Cc1ccccc1)Nc1ccc(CN2CCOCC2)cc1,?,-1,10µM*,6%,0%,1%
CCN(CC)C(=O)Cn1c(C)c(/C=C/c2cc[n+](C)cc2)c2ccccc21,-1%,115*,-26%,-58%,-1%,?
C#CCOCCOCCOCCNc1nc(N2CCN(C(=O)CCCCCCCCCCNC(=O)[C@H](CCCCN)n3cc(C[C@@H](C)CC)nn3)CC2)nc(N2CCN(C(=O)CCCCCCCCCCNC(=O)[C@@H]([C@H](C)O)n3cc(C)nn3)CC2)n1,?,-1,-53%,-41%,-3%,11µM*
CCCNS(=O)(=O)c1cccc(C(=O)OCc2cc(=O)oc3cc(OC)ccc23)c1,13µM*,0,-42%,-25%,4%,1%
O=C(COCc1cc(-c2ccc3c(c2)OCO3)on1)Nc1cc(Cl)ccc1O,.,.,.,.,13%,.
CCOC(=O)c1cnc(SCCc2ccccc2)nc1N,?,-4,?,-8%,3%,26%
Clc1ccc(CNc2ncnc3nc[nH]c23)cc1,.,.,0%,.,.,.
CC(C)c1ccc(NC(=O)C2=NNC(=O)CC2)cc1,?,-1,2.2µM*,18%,0%,-8%
O=C(COc1ccc(-c2ccccc2)cc1)N1CCCC1,0%,-2,13µM*,-9%,4%,5%
O=C(Nc1ccc2c(c1)OCO2)c1ccc2nc[nH]c2c1,?,2,5.6µM*,1%,2%,-2%
Cc1ccc2c(c1)-c1nc(-c3ccc(Cl)cc3)cc(-c3coc4ccccc4c3=O)c1CO2,.,.,14%,.,0%,.
O=C(Nc1ccc(NC(=O)c2sc3ccccc3c2Cl)cc1Cl)c1ccco1,0%,-4,7.9µM*,-34%,4%,-6%
COc1ccc(NC(=O)c2ccccc2C)cc1,?,-2,76%,43%,0%[9.22 µM],-14%

# Source: PubChem BioAssay
